Consider 64 compounds from the supplement of paper PMC12669032.

Assay [1] concerns Roseburia intestinalis. The experiment in a line: growth AUC relative to DMSO control (median of replicates) (fraction); higher = more growth (less inhibition), active = hit call of the paper. Conditions: 20 µM; 24 h. In short, it runs like this:
(§1)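 Gut bacteria were grown singly in mGAM at 37 °C without oxygen, from OD600 0.05, alongside 20 µM compound in 1% DMSO, and OD600 was read each hour for 24 h. Area under the growth curve was normalised to the median of solvent-only wells per plate, or to row and column medians on the industrial chemical plate. The minimum OD was set to 0 beforehand, and the reported value is the median of three biological replicates grown on separate days.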

The test system of assay [2] is Streptococcus salivarius. The description is as above. To be noted: 20 µM; 24 h. In short, it runs like this:
as §1

A number with no mark means an inactive call.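 How the source made its calls: active = AUC reduced over 20% with Padj below 0.05 in at least 2 of 3 replicates; inactive = otherwise.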

Regarding `Oc1cc(Cl)cc(Cl)c1`, the “growth AUC” value in assay [1] was 1.01; in assay [2], 1.

As to `CC1(C(=O)Nc2ccc(O)c(Cl)c2Cl)CCCCC1`, the “growth AUC” value is 0.86 in assay [1] and 0.967 in assay [2].

Regarding `CC(Oc1ccc(Oc2nc3ccc(Cl)cc3o2)cc1)C(=O)O` (racemic), the figures for the “growth AUC” value in assay [1] and in assay [2] were 1.12 and 0.999, respectively.

Regarding `OC(Cc1ccccc1Cl)(Cn1[nH]cnc1=S)C1(Cl)CC1` (stereo not drawn), the “growth AUC” value in assay [1] is 0.978; in assay [2], 0.959.

Regarding `CCCSP(=O)(OCC)SCCC`, the “growth AUC” value is 1 in assay [1] and 0.984 in assay [2].

Turning to `CCSCc1ccccc1OC(=O)NC`, the “growth AUC” value in assay [1] is 1.01; in assay [2] it was 1.02.

Turning to `COCC(=O)N(c1c(C)cccc1C)[C@H](C)C(=O)OC`, the “growth AUC” value in assay [1] is 0.966; in assay [2] it was 1.02.

As for `CCOP(=S)(OCC)SCn1nnc2ccccc2c1=O`, the “growth AUC” value in assay [1] was 1.11; in assay [2] it was 0.993.

For the compound `Nc1c([N+](=O)[O-])ccc(Oc2ccccc2)c1Cl`, the “growth AUC” value in assay [1] was 0.988; in assay [2] it was 0.929.

For the compound `CC1(C)C(C(=O)OC(C#N)c2cccc(Oc3ccccc3)c2)C1(C)C` (stereo not drawn), the “growth AUC” value in assay [1] is 0.929; in assay [2], 0.957.

On to `COP(=S)(OC)Oc1ccc(S(N)(=O)=O)cc1`, for which the “growth AUC” value in assay [1] was 1.03; in assay [2], 0.985.

For the compound `CCCN(CCC)c1c([N+](=O)[O-])cc(S(N)(=O)=O)cc1[N+](=O)[O-]`, the “growth AUC” value in assay [1] is 0.961; in assay [2] it was 0.985.

`CCCCOC(=O)c1ccccc1C(=O)OCCCC`: the “growth AUC” value was 0.953 in assay [1] and 1.02 in assay [2].

Consider `Clc1ccccc1Cl`, for which the “growth AUC” value in assay [1] was 0.968; in assay [2], 1.07.

In the case of `CCCCCCCCCCCCCN1CC(C)OC(C)C1` (stereo not drawn), the “growth AUC” value is 0.937 in assay [1] and 1.01 in assay [2].

Regarding `CC(=O)O.CCCCCCCCCCCCN=C(N)N`, the “growth AUC” value in assay [1] is 0.805; in assay [2], 1.03.

Regarding `Clc1ccc(C2(Cn3cncn3)CC(Br)CO2)c(Cl)c1` (stereo not drawn), the results for the “growth AUC” value in assay [1] and in assay [2] were 0.99 and 0.988, respectively.

Regarding `COc1nc(NC(C)C)nc(NC(C)C)n1`, the “growth AUC” value in assay [1] is 0.963; in assay [2], 1.05.

Take `CC(C)=NOCCOC(=O)[C@@H](C)Oc1ccc(Oc2cnc3cc(Cl)ccc3n2)cc1`: the “growth AUC” value in assay [1] was 1.05; in assay [2] it was 0.966.

Take `COP(=O)(OC)Oc1ccc([N+](=O)[O-])cc1`: the “growth AUC” value in assay [1] is 1.04; in assay [2] it was 1.03.

For `COC(=O)C(C)(Cl)Cl`, the “growth AUC” value was 1.12 in assay [1] and 0.979 in assay [2].

For the compound `CC#Cc1cc(C)nc(Nc2ccccc2)n1`, the “growth AUC” value in assay [1] and in assay [2] was 1.01 each time.

Take `Nc1c(Cl)c(Cl)c(Cl)c(Cl)c1Cl`: the entries for the “growth AUC” value in assay [1] and in assay [2] were 0.986 and 0.983, respectively.

On to `CC1(C)[C@H](/C=C(\Cl)C(F)(F)F)[C@@H]1C(=O)O[C@@H](C#N)c1cccc(Oc2ccccc2)c1`, for which the “growth AUC” value in assay [1] is 0.919; in assay [2], 0.957.

Take `Cc1cc(Cl)ccc1N=CN(C)C`: the “growth AUC” value is 1.02 in assay [1] and 0.998 in assay [2].

With `CC(C)(C)c1cc([N+](=O)[O-])cc([N+](=O)[O-])c1O`, the entries for the “growth AUC” value in assay [1] and in assay [2] were 0.802 and 0.848, respectively.

As to `Cc1cc(C(F)(C(F)(F)F)C(F)(F)F)ccc1NC(=O)c1cccc(I)c1C(=O)NC(C)(C)CS(C)(=O)=O`, the “growth AUC” value is 1.67 in assay [1] and 0.919 in assay [2].

In the case of `COc1cc(OC)n2nc(S(=O)(=O)Nc3c(Cl)ccc(C)c3Cl)nc2n1`, the “growth AUC” value in assay [1] was 0.999; in assay [2], 0.954.

On to `C/C(=N/Nc1nc(C)cc(C)n1)c1ccccc1C`, for which the “growth AUC” value in assay [1] was 0.715 (active); in assay [2], 0.999.

Regarding `O=c1oc2ccccc2c(O)c1C1CC(c2ccc(-c3ccc(Br)cc3)cc2)Cc2ccccc21` (stereo not drawn), the “growth AUC” value in assay [1] is 0.345 (active); in assay [2], 0.393 (active).

In the case of `O=S(=O)(c1ccccc1)c1ccccc1`, the results for the “growth AUC” value in assay [1] and in assay [2] were 0.956 and 0.943, respectively.

With `ClCC(Br)CBr` (stereo not drawn), the figures for the “growth AUC” value in assay [1] and in assay [2] were 1 and 0.973, respectively.

For `CCOC1Oc2ccc(OS(C)(=O)=O)cc2C1(C)C` (stereo not drawn), the “growth AUC” value is 0.924 in assay [1] and 0.964 in assay [2].

Take `Clc1ccc(Cl)cc1`: the “growth AUC” value was 1.01 in assay [1] and 1.02 in assay [2].

Consider `CCC(=O)Nc1ccc(Cl)c(Cl)c1`, for which the “growth AUC” value in assay [1] is 0.917; in assay [2], 0.973.

With `CCSC(=O)N1CCCCCC1`, the “growth AUC” value in assay [1] is 1; in assay [2], 1.01.

On to `CCOC(=O)C(O)(c1ccc(Cl)cc1)c1ccc(Cl)cc1`, for which the “growth AUC” value was 1.03 in assay [1] and 0.978 in assay [2].

Regarding `Nc1cccc(Cl)c1Cl`, the “growth AUC” value is 1.02 in assay [1] and 1.01 in assay [2].

As to `CCOP(=S)(Oc1cnc(C(C)(C)C)nc1)OC(C)C` (stereo not drawn), the results for the “growth AUC” value in assay [1] and in assay [2] were 1.01 and 0.994, respectively.

Take `COP(=S)(OC)SCC(=O)N(c1ccc(Cl)cc1)C(C)C`: the “growth AUC” value in assay [1] was 1.03; in assay [2], 0.992.

Take `O=C1CCc2cccc3c2N1CC3`: the “growth AUC” value is 0.989 in assay [1] and 0.941 in assay [2].

Turning to `CNC(=O)Oc1cc(C)c(N(C)C)c(C)c1`, the “growth AUC” value was 0.962 in assay [1] and 0.961 in assay [2].

In the case of `CCOP(=S)(OCC)Oc1ccc(S(C)=O)cc1` (stereo not drawn), the results for the “growth AUC” value in assay [1] and in assay [2] were 1.02 and 1.03, respectively.

With `CCC(C)c1cc([N+](=O)[O-])cc([N+](=O)[O-])c1OC(=O)C=C(C)C` (stereo not drawn), the “growth AUC” value in assay [1] is 0.948; in assay [2], 0.872.

Take `COc1ccccc1N`: the “growth AUC” value is 1.03 in assay [1] and 0.998 in assay [2].

Take `ClC1C(Cl)C(Cl)C(Cl)C(Cl)C1Cl` (mixture of isomers): the “growth AUC” value in assay [1] is 1.02; in assay [2], 0.974.

As to `CCCOCCN(C(=O)CCl)c1c(CC)cccc1CC`, the “growth AUC” value in assay [1] was 0.947; in assay [2] it was 0.952.

With `OCC1C(CO)C2(Cl)C(Cl)=C(Cl)C1(Cl)C2(Cl)Cl` (stereo not drawn), the “growth AUC” value in assay [1] is 0.953; in assay [2], 0.82.

With `FC(F)C(F)(F)OCC(Cn1cncn1)c1ccc(Cl)cc1Cl` (stereo not drawn), the “growth AUC” value in assay [1] was 0.956; in assay [2], 0.996.

With `Oc1ccc(Cl)cc1`, the “growth AUC” value is 0.972 in assay [1] and 0.984 in assay [2].

Consider `CO/C=C(/C(=O)OC)c1ccccc1COc1cccc(C(F)(F)F)n1`, for which the “growth AUC” value was 0.989 in assay [1] and 0.999 in assay [2].

Regarding `CC(C)C(C(=O)OC(C#N)c1cccc(Oc2ccccc2)c1)c1ccc(OC(F)F)cc1` (stereo not drawn), the “growth AUC” value is 0.977 in assay [1] and 0.993 in assay [2].

For the compound `Oc1ccc(Cc2ccc(O)cc2)cc1`, the “growth AUC” value in assay [1] is 0.999; in assay [2], 0.966.

For `Cc1nc(N(C)C)nc(OC(=O)N(C)C)c1C`, the results for the “growth AUC” value in assay [1] and in assay [2] were 0.988 and 1, respectively.

For `CCCN(CCCl)c1c([N+](=O)[O-])cc(C(F)(F)F)cc1[N+](=O)[O-]`, the results for the “growth AUC” value in assay [1] and in assay [2] were 0.989 and 0.928, respectively.

With `COP(=S)(OC)Oc1cc(Cl)c(Br)cc1Cl`, the results for the “growth AUC” value in assay [1] and in assay [2] were 1.03 and 0.995, respectively.

On to `C#CCOS(=O)OC1CCCCC1Oc1ccc(C(C)(C)C)cc1` (mixture of isomers), for which the “growth AUC” value in assay [1] is 0.956; in assay [2], 1.03.

Take `CC(C)(C)C(O)C(Cc1ccc(Cl)cc1Cl)n1cncn1` (mixture of isomers): the results for the “growth AUC” value in assay [1] and in assay [2] were 0.918 and 0.974, respectively.

With `CCOC(=O)OC1=C(c2cc(C)ccc2C)C(=O)NC12CCC(OC)CC2` (stereo not drawn), the “growth AUC” value in assay [1] is 0.995; in assay [2] it was 0.987.

Take `CC1(C)[C@H](C(=O)O[C@H](C#N)c2cccc(Oc3ccccc3)c2)[C@@H]1C=C(Br)Br`: the figures for the “growth AUC” value in assay [1] and in assay [2] were 0.933 and 0.914, respectively.

As for `CCCCCCCC(=O)Oc1c(I)cc(C#N)cc1I`, the results for the “growth AUC” value in assay [1] and in assay [2] were 0.957 and 0.805, respectively.

As to `CCOP(=O)(NC(C)C)Oc1ccc(S(C)=O)c(C)c1` (stereo not drawn), the “growth AUC” value in assay [1] and in assay [2] was 1.05 throughout.

Regarding `Cc1cccc(C)c1N`, the “growth AUC” value in assay [1] is 0.977; in assay [2] it was 1.04.

`CCOP(=O)(OCC)OCC`: the entries for the “growth AUC” value in assay [1] and in assay [2] were 1.07 and 0.994, respectively.
